# Source: PubChem BioAssay (Tox21)
# Inconclusive results are not listed. Entries that show only a call come without a potency. Values without a mark were called inactive. Activity calls are given as the source filed them. Unless noted, calls follow the shape of the dose curve; as a rule, active = well fitted curve in the direction sought with a large enough effect in the repeat runs; inconclusive = weak or mixed curves; inactive = no such curve, though single readings can be large; an effect the other way counts as inactive or inconclusive.
# What was measured:
# [1] = qHTS assay to identify small molecule agonists of the vitamin D receptor (VDR) signaling pathway - cell viability counter screen (AID 743224); also: nearly all actives have a fitted effect of over 50% in size; also: potency is read from the fitted curve at half-maximal effect
# Procedure, shortened: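 Counter screen for cytotoxicity: VDR-bla cells at 2,000 cells/well, 16 h compound exposure, then CellTiter-Glo luminescence after the beta-lactamase measurement.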
# [2] = qHTS assay to identify small molecule antagonists of the vitamin D receptor (VDR) signaling pathway - cell viability counter screen (AID 743225); also: nearly all actives have a fitted effect of over 50% in size
# Procedure, shortened: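 VDR-UAS-bla HEK 293T cells were plated and incubated 4 h at 37C, then dosed with compound plus 3 nM (final) 1-alpha,25-dihydroxyvitamin D3 for 16 h. After the 2 h beta-lactamase read, viability in the same wells was read as CellTiter-Glo luminescence after 30 min at room temperature.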
# [3] = qHTS assay to identify small molecule agonists of the NFkB signaling pathway (AID 1159509; active = well fitted curve in the direction sought with a large enough effect in the signal ratio in the repeat runs, not every such curve was filed as active; the % refers to the signal ratio; also: series mostly up to about 61 µM)
# Procedure, shortened: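 Agonist activity was read as beta-lactamase-driven FRET change (460 and 530 nm emission, 405 nm excitation) following 1.5 hr substrate loading at room temperature. Beforehand, ME-180 NFkB-bla reporter cells were treated with compounds for 5 hr at 37 C.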
# [4] = qHTS assay to identify small molecule agonists of the NFkB signaling pathway - cell viability counter screen (AID 1159515; calls by dose curve; also: series mostly up to about 61 µM; nearly all actives have a fitted effect of over 55% in size)
# Procedure, shortened: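 Counter screen run alongside the NFkB-bla agonist assay: ME-180 reporter cells exposed to compounds for 5 hr, then lysed with CellTiter-Glo in the same wells. Luminescence, read after 30 min, reflects viable cells.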
# [5] = qHTS assay to identify small molecule agonists of the endoplasmic reticulum stress response signaling pathway - cell viability counter screen (AID 1159517; calls by dose curve; also: series mostly up to about 61 µM; nearly all actives have a fitted effect of over 50% in size)
# Procedure, shortened: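 ESRE-bla HeLa cells (1,500/well) were plated overnight at 37 C and exposed to compounds for 5 hr. After the 2 hr beta-lactamase substrate read, CellTiter-Glo went into the same wells, and luminescence was read after 30 min at room temperature.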
# [6] = molecular target: Nuclear receptor ROR-gamma (Homo sapiens) (UniProt P51449); test: qHTS assay to identify small molecule antagonists of the retinoid-related orphan receptor gamma (ROR-gamma) signaling pathway (AID 1159521;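 also: CHO cells with doxycycline inducible ROR-gamma driving an RORE luciferase reporter; top concentration of the series differs between compounds; nearly all actives have a fitted effect of over 50% in size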)
# Procedure, shortened: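 Tet-on ROR-gamma CHO cells with ROR response element-luciferase reporter; compounds added 2 hr before 1 uM doxycycline induction, then 16 hr at 37 C. Antagonism scored as decreased ONE-Glo luminescence.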
# [7] = qHTS assay to identify small molecule agonists of the AP-1 signaling pathway - cell viability counter screen (AID 1159525; calls by dose curve; also: nearly all actives have a fitted effect of over 55% in size)
# Procedure, shortened: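 Intracellular ATP by Cell Titer Glo luminescence (30 min, RT) in the same ME-180 AP-1-bla wells after the 5 h compound exposure at 37 °C. Normalised to tetra n-octyl ammonium bromide and DMSO controls.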
# [8] = qHTS assay to identify small molecule agonists of the AP-1 signaling pathway (AID 1159526; calls by dose curve)
# [9] = molecular target: Retinoic acid receptor RXR-alpha (Homo sapiens) (UniProt P19793); test: qHTS assay to identify small molecule agonists of the RXR signaling pathway (AID 1159527; calls by dose curve; also: nearly all actives have a fitted effect of over 35% in size)
# Chain of Retinoic acid receptor RXR-alpha (Homo sapiens) (P19793 whole entry, looked up): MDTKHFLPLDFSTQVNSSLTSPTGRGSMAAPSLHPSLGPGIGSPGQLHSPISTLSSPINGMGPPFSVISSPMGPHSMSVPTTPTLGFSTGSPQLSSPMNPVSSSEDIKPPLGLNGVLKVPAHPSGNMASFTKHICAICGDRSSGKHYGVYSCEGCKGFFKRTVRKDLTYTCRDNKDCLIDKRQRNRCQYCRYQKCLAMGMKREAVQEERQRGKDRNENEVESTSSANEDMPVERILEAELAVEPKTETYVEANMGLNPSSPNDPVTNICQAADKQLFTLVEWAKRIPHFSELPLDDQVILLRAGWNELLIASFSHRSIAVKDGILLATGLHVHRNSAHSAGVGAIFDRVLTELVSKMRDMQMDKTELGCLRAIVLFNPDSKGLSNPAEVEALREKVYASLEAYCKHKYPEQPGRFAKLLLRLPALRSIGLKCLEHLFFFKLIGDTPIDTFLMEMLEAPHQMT
# Procedure, shortened: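 GeneBLAzer RXR-alpha-UAS-bla HEK 293T cells in 2% charcoal-stripped FBS medium were exposed to compounds for 16 hr at 37 C in agonist mode. Beta-lactamase reporter read as 460/530 nm FRET ratio after 2 hr substrate loading.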
# [10] = qHTS assay to identify small molecule agonists of the RXR signaling pathway - cell viability counter screen (AID 1159529)
# Procedure, shortened: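 RXR-alpha-UAS-bla HEK 293T cells in medium with 2% charcoal-stripped FBS were pre-incubated 5 hr, then compound-treated 16 hr at 37 C. Viability was read by CellTiter-Glo luminescence in the same wells as the beta-lactamase assay, with tetraoctyl ammonium bromide as positive control.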
# [11] = qHTS assay to identify small molecule antagonists of the retinoid acid receptor (RAR) signaling pathway - cell viability counter screen (AID 1159551); also: nearly all actives have a fitted effect of over 35% in size
# Procedure, shortened: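 Measured by luminescent ATP detection, viability reflects C3RL4 cells treated 6 h at 37 C with test chemicals in the presence of 1 uM (final) retinol.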
# [12] = qHTS assay to identify small molecule agonists of the retinoic acid receptor (RAR) signaling pathway (AID 1159553); also: potency is read from the fitted curve at half-maximal effect
# Procedure, shortened: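 6 hr compound exposure (DMSO vehicle) of overnight-plated C3RL4 RARE-luc cells at 37 C; luminescence quantified after 30 min RT with luciferase reagent.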
# [13] = qHTS assay to identify small molecule antagonists of the retinoid-related orphan receptor gamma (ROR-gamma) signaling pathway - cell viability counter screen (AID 1159520); also: nearly all actives have a fitted effect of over 50% in size
# Procedure, shortened: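 Cytotoxicity was read from cellular ATP (CellTiter-Glo luminescence) after 16 hr at 37 C with 1 uM doxycycline induction. The inducer was added 2 hr after compound transfer to Tet-on ROR gamma CHO cells.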
# [14] = qHTS assay to identify small molecule antagonists of the retinoic acid receptor (RAR) signaling pathway (AID 1159552; also: nearly all actives have a fitted effect of over 50% in size)
# Procedure, shortened: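 Retinol signaling pathway inhibitors screened in C3RL4 RARE-luciferase reporter cells seeded overnight at 37 C, then compounds added with 1 uM (final) retinol as pathway substrate. After 6 hr at 37 C, luciferase luminescence read after 30 min at room temperature.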
# [15] = qHTS assay to identify small molecule agonists of the endoplasmic reticulum stress response signaling pathway (AID 1159516; active = well fitted activation curve with a large enough effect in the signal ratio in the repeat runs, not every such curve was filed as active; the % refers to the signal ratio)
# Procedure, shortened: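 For this screen, HeLa cells stably carrying beta-lactamase under the ER stress response element received test compounds, positive controls or DMSO for 5 hr at 37 C; B/G FRET substrate was then added and dual-wavelength emission recorded.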
# [16] = qHTS assay to identify small molecule antagonists of the estrogen related receptor (ERR) signaling pathway - cell viability counter screen (AID 1224818); also: series mostly up to about 46 µM
# Procedure, shortened: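 Compounds dissolved in DMSO were applied to ERR cells seeded at 2,000 per well 6 h earlier. Cell viability followed 17.5 h later via 30-min CellTiter-Fluor fluorescence.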
# [17] = qHTS assay to identify small molecule antagonists of the estrogen related receptor (ERR) signaling pathway (AID 1224819)
# Procedure, shortened: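 Compounds dissolved in DMSO were pin-transferred onto ERR cells that had been plated 6 h earlier, and cells were then incubated 18 h at 37 C; signal was luciferase luminescence via One-Glo.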
# [18] = qHTS assay to identify small molecule agonists of the estrogen related receptor (ERR) signaling pathway (AID 1224820)
# Procedure, shortened: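 After 6 h plating (2,000 cells/well) and 18 h compound treatment at 37 C, ERR cells were lysed with One-Glo and luminescence read after 30 min at room temperature.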
# [19] = tested on: estrogen-related receptor alpha (ERRalpha) with PGC-1alpha coactivator, human; test: qHTS assay to identify small molecule antagonists of the estrogen related receptor signaling pathway with the pleiotropic PPARgamma coactivator (PGC) (AID 1224821; calls by dose curve)
# Procedure, shortened: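 Luminescence from One-Glo luciferase reagent (30 min, room temperature) measured after 18 h compound treatment at 37 °C. Cells carry the PGC/ERR reporter and were seeded 6 h prior to dosing.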
# [20] = qHTS assay to identify small molecule antagonists of the estrogen related receptor signaling pathway with the pleiotropic PPARgamma coactivator (PGC) cell viability counter screen (AID 1224822; also: series mostly up to about 46 µM)
# Procedure, shortened: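 Counter screen for cell viability: PGC/ERR cells, 6 h pre-incubation after plating, 17.5 h compound exposure at 37 C, fluorescence from CellTiter-Fluor after 30 min.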
SMILES,Potency [1],Potency [2],outcome [3],Potency [4],Potency [5],Potency [6],Potency [7],outcome [8],Potency [9],Potency [10],Potency [11],Potency [12],Potency [13],Potency [14],Potency [15],outcome [16],Potency [17],outcome [18],Potency [19],outcome [20]
CC(C)(C)S,inactive,inactive,inactive,inactive,inactive,inactive,inactive,inactive,inactive,inactive,inactive,inactive,,,,,,,,
O=C(O)CN1C(=O)c2cccc3cccc(c23)C1=O,inactive,inactive,inactive,inactive,inactive,inactive,inactive,inactive,inactive,,inactive,,,,,,,,,
Cc1ccc2nc(N)[nH]c(=O)c2c1Sc1ccncc1,inactive,inactive,inactive,inactive,inactive,,inactive,inactive,inactive,,inactive,,inactive,,,,,,,
CC(=O)OCCC1CCCCC1,inactive,inactive,inactive,inactive,inactive,,inactive,inactive,inactive,inactive,inactive,,inactive,inactive,,,,,,
COc1ccc2nc(S(=O)Cc3ncc(C)c(OC)c3C)[nH]c2c1 (stereo unspecified),inactive,inactive,inactive,inactive,inactive,,inactive,inactive,inactive,,inactive,67.8 µM (active),inactive,inactive,,,,,,
COc1cc(NCc2ccc3nc(N)nc(N)c3c2C)cc(OC)c1OC,0.15 µM (active),,inactive,inactive,inactive,inactive,inactive,inactive,,,inactive,inactive,inactive,,,,,,,
CC[C@@H](CO)NCCN[C@@H](CC)CO,,inactive,inactive,,,inactive,inactive,inactive,inactive,inactive,inactive,inactive,inactive,inactive,inactive,,,,,
CC(=O)OCC(C)C,inactive,inactive,inactive,inactive,inactive,,inactive,inactive,,inactive,inactive,inactive,inactive,,,,,,,
Nc1c(Cl)cc(Cl)cc1[N+](=O)[O-],inactive,inactive,inactive,,,,inactive,inactive,inactive,inactive,inactive,inactive,inactive,,inactive,,,,,
O=C(O)c1cccc(Oc2ccccc2)c1,inactive,inactive,inactive,,,inactive,inactive,inactive,,inactive,inactive,,inactive,,inactive,,,,,
CC(=O)NNC(C)=O,inactive,,inactive,,,,inactive,inactive,,inactive,inactive,inactive,inactive,,inactive,,,,,
CCCCCCCC(=O)OCCCCCC,inactive,inactive,inactive,,inactive,inactive,inactive,inactive,inactive,inactive,inactive,,inactive,inactive,,,,,,
COc1cc(C(C)=O)ccc1OCCCN1CCC(c2noc3cc(F)ccc23)CC1,inactive,inactive,inactive,,,inactive,inactive,,,inactive,inactive,,,,inactive,,,,,
N[C@@H](Cc1cc(I)c(O)c(I)c1)C(=O)O,inactive,inactive,inactive,,inactive,inactive,inactive,inactive,,inactive,inactive,,inactive,,,,,,,
CCCCCc1ccco1,,,inactive,,inactive,inactive,inactive,inactive,,inactive,inactive,inactive,,,,,,,,
c1ccc(CCCc2ccncc2)cc1,inactive,inactive,inactive,,,inactive,inactive,inactive,,,inactive,68.6 µM (active),inactive,inactive,inactive,,,,,
CC/C=C\C/C=C\C/C=C\CCCCCCCC(=O)OCC,,,inactive,,inactive,inactive,inactive,inactive,,,inactive,,inactive,,,,,,,
CC(C)(C(=O)c1cccnc1)c1cccnc1,inactive,inactive,inactive,,,,inactive,inactive,inactive,,inactive,,,inactive,inactive,,,,,
CCCc1nc2c(C)cc(-c3nc4ccccc4n3C)cc2n1Cc1ccc(-c2ccccc2C(=O)O)cc1,inactive,inactive,inactive,,inactive,inactive,inactive,inactive,,,inactive,inactive,inactive,,,,,,,
COc1ccc(-n2nc(C(F)F)cc2-c2ccc(S(C)=O)cc2)cc1 (stereo unspecified),inactive,inactive,inactive,,inactive,,inactive,inactive,,inactive,inactive,,,,,,,,,
COC(C)(C)OC,inactive,,inactive,,,inactive,inactive,inactive,inactive,,inactive,,inactive,,inactive,,,,,
O=NN(CCCl)C(=O)NCCCl,,inactive,inactive,,,inactive,inactive,inactive,,inactive,inactive,,inactive,,inactive,inactive,inactive,inactive,inactive,inactive
O=C(/C=C/c1ccc([N+](=O)[O-])cc1)c1ccccc1,inactive,inactive,inactive,,,inactive,inactive,,,,inactive,,inactive,inactive,inactive,,,,,
COc1ccc(C2C(=O)c3ccccc3C2=O)cc1,,inactive,inactive,,,inactive,,inactive,inactive,,inactive,,,inactive,inactive,,,,,
C=CC(=O)NC(C)C,inactive,inactive,inactive,,,,inactive,inactive,,inactive,inactive,,inactive,,inactive,,,,,
